The values below come from PubChem BioAssay (NCATS).

“And” between values parts separate entries of the source, which are not always exact repeats. Identical values can stand only once. Results filed as inconclusive are left out. The source made the active and inactive calls. Unless noted, the call rests on the fitted dose curve; in most records, active means well fitted curve in the direction sought with a large enough effect; inconclusive means small, poorly fitted or top-dose-only effect, or another doubt; inactive means no such curve, though single readings can be large; an effect the other way counts as inactive or inconclusive.

Test [1] is described as follows: Cell Viability - SH-SY5Y (AID 544).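 Further: cells exposed to compound for 40 hours; nearly all actives have a fitted effect of over 55% in size.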 Further: potency means the concentration at half of the fitted maximal effect.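 On viability change, negative = cytotoxic: 0% = DMSO alone and -100% = 100 µM tamoxifen.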 To be noted: SH-SY5Y neuroblastoma cell viability; viability change, negative = cytotoxic: at 92.2 µM (top of the series). An outline of the steps:
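Luminescent ATP read-out (CellTiter-Glo) measures loss of viable SH-SY5Y neuroblastoma cells after 40 hr compound exposure at 37 °C. AC50 values derive from standard Hill modelling of qHTS concentration-response data.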

A short description of test [2]: Cellular Toxicity (caspase-3) SHSY5Y (AID 657). The method in brief: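 SH-SY5Y human neuroblastoma cells, 1500/well, exposed to compound for 16 hours at 37 °C in complete medium. Caspase-3/7 activity read by Caspase-Glo luminescence after 1 hr at room temperature, normalized to DMSO and 10 uM staurosporine; AC50 from Hill fit.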
Test [3] is described as follows: Cellular Toxicity (caspase-3) H-4-II-E (AID 663).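 Further: cells exposed to compound for 16 hr before readout; 0% = DMSO basal and 100% = 100 µM tamoxifen.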 To be noted: Potency: caspase-3 activation. The method in brief: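 Rat hepatoma H-4-II-E cells (1500/well) plated 5 hr, then exposed to compound titrations for 16 hr at 37 °C. Caspase-Glo 3/7 luminescence read after 20 min at RT; data normalized to DMSO and 100 uM tamoxifen, AC50 from Hill fits.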
The nature of test [4]: Cellular Toxicity (caspase-3) Renal Proximal Tubule (AID 667).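 Further: cells exposed to compound for 16 hours at 37 °C before detection; 0% = DMSO basal and 100% = 10 µM staurosporine.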 The method in brief:
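Freshly isolated primary rat kidney proximal tubule cells, 1000/well, treated 16 hr at 37 °C, then Caspase-Glo 3/7 luminescence after 1 hr. Normalized to DMSO and 10 uM staurosporine; AC50 from Hill fit.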

A short description of test [5]: MultiTox-Fluor Cytotoxicity Assay - LYMP1-002 - Dead Cells (AID 960). Further: nearly all actives have a fitted effect of over 60% in size. The method in brief: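 LYMP1-002 cells 2500/well; 5 hr 37 C pre-incubation; compound 16 hr 37 C; MultiTox-Fluor reagent 60 min RT; dead-cell fluor Ex/Em 485/520. Norm. to DMSO (0%) vs 15 uM tetraoctylammonium bromide (100%); Hill AC50.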
Test [6] in a line: Cell Viability - LYMP2-002 (AID 977).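 Further: compound exposure lasted 24 h at 37 °C; plate controls were DMSO only for no effect and 92 µM tetraoctylammonium bromide for full effect.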 An outline of the steps: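 Human lymphoblastoid LYMP2-002 cells, 2500 per well, exposed to compounds for 24 h at 37 C in complete medium; viability read as intracellular ATP by CellTiter-Glo luminescence, AC50 from Hill fits.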
Test [7] is described as follows: Cell Viability - LYMP2-006 (AID 978). Further: on the % scale 0 is the no-effect control and ±100 the full control effect; nearly all actives have a fitted effect of over 60% in size. The method in brief:
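Human lymphoblastoid cells (LYMP2-006), 2500/well in complete medium, were treated with compound for 24 hr at 37 C. Cellular ATP was read by CellTiter-Glo luminescence after 30 min, and AC50 values came from Hill-equation fits of concentration-response data.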

Test [8] is described as follows: Cell Viability - LYMP2-014 (AID 983).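 Further: plate controls were DMSO only for no effect and 92 µM tetraoctylammonium bromide for full effect; nearly all actives have a fitted effect of over 50% in size.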 The method in brief:
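Luminescent ATP signal (CellTiter-Glo, 30 min at room temperature) serves as the viability read-out after 24 hr compound exposure at 37 C. Cells were seeded at 2500 per well and settled 5 hr beforehand.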

Test [9] can be described thus: Cell Viability - LYMP2-016 (AID 984). Further: on the % scale 0 is the no-effect control and ±100 the full control effect; nearly all actives have a fitted effect of over 55% in size. The method in brief:
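Human lymphoblastoid LYMP2-016 cells, 2500 per well, treated with compounds for 24 h at 37 C. Viability read as intracellular ATP by CellTiter-Glo luminescence after 30 min at room temperature; AC50 from Hill fits of concentration-response.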

A short description of test [10]: Cell Viability - LYMP1-002 - Assay at 24 hr (AID 993). Further: on the % scale 0 is the no-effect control and ±100 the full control effect. The method in brief: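 Cells plated 2500/well, 5 hr 37 C; compounds added, 24 hr 37 C; CellTiter-Glo added, 30 min RT; luminescence read. Tetraoctylammonium bromide positive control. Hill-equation AC50.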
The nature of test [11]: qHTS assay for small molecule agonists of retinoid X receptor alpha signaling (AID 588544; calls by dose curve;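 on activation: 0% = DMSO basal wells and 100% = reference agonist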). To be noted: HEK293T RXRa-UAS-bla, beta-lactamase reporter, 18 h; 530 nm emission. On the technique in general: qHTS replaces the single test concentration by a dilution series.
The target in test [12] is Retinoic acid receptor RXR-alpha (Homo sapiens) (UniProt P19793). The description is as above.
Sequence of Retinoic acid receptor RXR-alpha (Homo sapiens) (P19793 whole entry, looked up): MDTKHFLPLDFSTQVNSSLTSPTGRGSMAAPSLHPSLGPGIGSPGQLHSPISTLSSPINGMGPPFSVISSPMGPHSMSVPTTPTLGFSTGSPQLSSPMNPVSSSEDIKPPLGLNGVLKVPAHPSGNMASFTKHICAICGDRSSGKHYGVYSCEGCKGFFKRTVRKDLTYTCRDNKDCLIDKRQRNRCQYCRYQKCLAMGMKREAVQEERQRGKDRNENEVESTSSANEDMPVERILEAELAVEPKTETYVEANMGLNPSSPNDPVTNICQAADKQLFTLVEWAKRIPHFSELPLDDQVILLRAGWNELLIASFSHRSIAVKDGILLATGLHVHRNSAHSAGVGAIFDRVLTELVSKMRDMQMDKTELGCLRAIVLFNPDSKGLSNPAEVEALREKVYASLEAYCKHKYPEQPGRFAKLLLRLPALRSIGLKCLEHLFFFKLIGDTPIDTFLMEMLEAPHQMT
The target of test [13] is Voltage-gated inwardly rectifying potassium channel KCNH2 (Homo sapiens) (UniProt Q12809). The test is described as follows: qHTS Assay for Small Molecule Inhibitors of the Human hERG Channel Activity (AID 588834).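 Further: top concentration of the series differs between compounds; on the % scale 0 is the no-effect control and ±100 the full control effect; lower thallium flux fluorescence means stronger hERG block; nearly all actives have a fitted effect of over 50% in size.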 An outline of the steps:
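U2OS cells BacMam-transduced with hERG, 2000 cells/well, compound ~10 min at 37 °C before stimulation buffer. FluxOR thallium flux fluorescence read kinetically on FDSS; decrease indicates block; AC50 from Hill fits.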

The target in test [14] is Tumor necrosis factor (Homo sapiens) (UniProt P01375). The test is described as follows: qHTS assay to identify small molecules that stimulate Tumor Necrosis Factor-alpha (TNF-alpha) secretion (AID 651757; active means well fitted curve in the direction sought with a large enough effect in the signal ratio; the % refers to the signal ratio; further: 0% is about no effect). An outline of the steps:
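Read-out is HTRF, a TR-FRET sandwich of cryptate- and XL665-labeled anti-TNF-alpha antibodies detecting cytokine secreted by THP-1 cells. Cells had been incubated with test compounds at 37 C for 17 hrs beforehand.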

Test [15] can be described thus: qHTS assay for small molecule antagonists of the retinoid-related orphan receptor gamma (ROR-gamma) signaling pathway - cell viability counter screen (AID 720652; active means well fitted curve in the direction sought with a large enough effect in the repeat runs; an effect the other way counts as inactive or inconclusive;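 further: compound exposure lasted 16 hr before ATP read; on the % scale 0 is the no-effect control and ±100 the full control effect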). The method in brief:
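Luminescence from CellTiter-Glo after 30 min at room temperature reported cellular ATP as the cytotoxicity measure. Cells were the CHO reporter line with doxycycline-induced ROR-gamma expression, exposed to compound for 16 hr at 37 C.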

Test [16] can be described thus: qHTS assay for cell viability of HEK293 cells (AID 743288). Further: on the % scale 0 is the no-effect control and ±100 the full control effect; nearly all actives have a fitted effect of over 50% in size. To be noted: ATP luminescence (CellTiter-Glo), 18 h, stronger effect = lower value. The method in brief: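 Parental HEK293 cells, 2,000 per well, preincubated at least 5 h at 37 C, then exposed to compounds in DMSO for 18 h at 37 C. Viability by CellTiter-Glo ATP luminescence after 30 min at room temperature.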
The nature of test [17]: qHTS assay for small molecule activators of the human pregnane X receptor (PXR) signaling pathway (AID 720659; call rule not given here; further: 0% is about no effect).
The nature of test [18]: Cell Viability - HepG2 (AID 433; calls by dose curve;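 further: potency means the concentration at half of the fitted maximal effect; cells exposed to compound for 40 hours; potency for ATP loss meaning cytotoxicity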). To be noted: qHTS. An outline of the steps:
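HepG2 cells, 1500 per well, treated 40 hr at 37 °C in complete medium; viability from intracellular ATP by CellTiter-Glo luminescence. Normalized to DMSO and 100 uM tamoxifen; AC50 from Hill fit of qHTS concentration-response.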

A short description of test [19]: MultiTox-Fluor Cytotoxicity Assay - LYMP1-001 - Live Cells (AID 947).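 Further: 0% = DMSO only and full inhibition = tetraoctylammonium bromide control.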
Test [20] in a line: Cellular Toxicity (caspase-3) N2a (AID 665).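 Further: compound exposure lasted 16 h at 37 °C before readout.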 The method in brief:
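N2a cells, 1500/well, 5 h settle at 37 °C; cpd 16 h, 37 °C; Caspase-Glo 3/7, 1 h RT; luminescence. Norm: DMSO = 0, 10 uM staurosporine = 100%. AC50, Hill fit.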

Sequence of Tumor necrosis factor (Homo sapiens) (P01375 whole entry, looked up): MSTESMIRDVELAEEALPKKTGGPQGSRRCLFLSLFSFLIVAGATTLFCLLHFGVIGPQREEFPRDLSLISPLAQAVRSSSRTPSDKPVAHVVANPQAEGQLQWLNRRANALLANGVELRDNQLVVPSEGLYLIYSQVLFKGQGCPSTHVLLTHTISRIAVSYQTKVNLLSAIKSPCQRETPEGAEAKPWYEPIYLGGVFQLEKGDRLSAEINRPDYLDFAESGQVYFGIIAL
Sequence of Voltage-gated inwardly rectifying potassium channel KCNH2 (Homo sapiens) (Q12809 whole entry, looked up): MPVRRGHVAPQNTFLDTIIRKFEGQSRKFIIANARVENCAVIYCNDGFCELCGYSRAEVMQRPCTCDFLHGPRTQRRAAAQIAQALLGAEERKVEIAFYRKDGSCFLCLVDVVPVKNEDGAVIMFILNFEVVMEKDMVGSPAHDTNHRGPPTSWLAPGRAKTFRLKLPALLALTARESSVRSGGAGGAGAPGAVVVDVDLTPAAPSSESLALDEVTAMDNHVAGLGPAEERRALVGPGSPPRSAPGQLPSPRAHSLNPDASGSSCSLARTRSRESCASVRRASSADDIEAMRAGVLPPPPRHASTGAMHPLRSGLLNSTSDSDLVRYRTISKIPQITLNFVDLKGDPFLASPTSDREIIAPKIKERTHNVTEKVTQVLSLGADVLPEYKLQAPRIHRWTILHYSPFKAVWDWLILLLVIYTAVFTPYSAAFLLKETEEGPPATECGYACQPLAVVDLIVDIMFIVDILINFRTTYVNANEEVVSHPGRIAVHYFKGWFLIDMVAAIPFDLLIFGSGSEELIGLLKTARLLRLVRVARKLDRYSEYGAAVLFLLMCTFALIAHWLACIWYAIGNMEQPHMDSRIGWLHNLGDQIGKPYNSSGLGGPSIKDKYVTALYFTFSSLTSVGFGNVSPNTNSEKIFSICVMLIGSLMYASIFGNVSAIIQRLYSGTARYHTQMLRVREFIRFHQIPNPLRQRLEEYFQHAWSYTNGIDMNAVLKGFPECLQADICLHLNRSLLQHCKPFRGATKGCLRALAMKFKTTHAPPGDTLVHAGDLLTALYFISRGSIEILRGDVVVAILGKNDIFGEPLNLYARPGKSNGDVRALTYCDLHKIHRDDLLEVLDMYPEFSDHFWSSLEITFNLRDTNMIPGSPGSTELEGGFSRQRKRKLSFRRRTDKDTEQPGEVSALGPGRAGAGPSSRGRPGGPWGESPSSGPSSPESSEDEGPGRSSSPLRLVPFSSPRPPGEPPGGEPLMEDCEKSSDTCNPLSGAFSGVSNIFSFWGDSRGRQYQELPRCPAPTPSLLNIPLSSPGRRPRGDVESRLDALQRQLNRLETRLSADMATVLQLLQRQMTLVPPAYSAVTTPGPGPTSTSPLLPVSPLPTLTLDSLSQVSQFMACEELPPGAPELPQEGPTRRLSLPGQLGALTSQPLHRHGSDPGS

Regarding `c1ccc(OCC2CO2)cc1` (stereo not drawn), the Potency result in [1], in test [3], in test [5], in [6], in test [7] and in test [8] was “inactive” each time. The Potency result in test [9], in test [10], in test [13] and in test [15] was “inactive” throughout. Moreover, the result in test [2], in test [4], in test [12], in test [14] and in [17] was inactive. For the same compound, the max response in test [11] is 6.69%; in test [16], 5.64% (inactive).

Consider `Nc1ccccc1-c1ccccc1`, for which, in test [18], the Potency is > 92 µM (inactive). In addition, the Potency entry in [1], in test [3], in test [5], in test [9], in [10] and in test [13] was “inactive” each time. In addition, in [15], the Potency result is “inactive”. Further, the compound was classed as inactive in [4], in test [19], in [12], in [14] and in [17]. Also, the max response in test [11] amounted to 14.6%.

With `O=C(Cc1ccccc1)OCc1ccccc1`, in [18], the Potency is > 92 µM (inactive). For the same compound, the Potency result in test [1], in test [5], in test [7], in [8], in test [9] and in test [10] was “inactive” in each case. Besides, the Potency result in [13] and in test [15] was “inactive” in each case. Also, the compound was called inactive in test [20], in test [4], in test [19], in [12], in test [14] and in test [17]. For the same compound, the figures for the max response in [11] and in test [16] were 10.7% and -0.778% (inactive), respectively.

Take `COC(=O)Nc1nc2ccccc2[nH]1`: the results for the Potency in [18] and in [1] were > 92 µM (inactive) and 7.94 µM (active), respectively. Also, the outcome in test [2], in test [20], in test [4], in [19] and in test [14] was inactive. In addition, the Potency entry in [3], in test [6], in test [7], in test [8], in test [9] and in test [10] was “inactive” throughout. The Potency entry in test [13] and in test [15] was “inactive” throughout. Besides, the max response in test [16] is -9.84% (inactive) and -19.2% (inactive).

As for `C=CCO`, the Potency result in test [1], in test [3], in test [6], in [7], in test [8] and in [9] was “inactive” throughout. Also, the Potency entry in test [10] and in test [15] was “inactive” each time. In addition, the compound was called inactive in test [2], in test [20], in test [19], in test [12], in [14] and in test [17]. The max response is -10.3% in [11] and 9.9% (inactive) in test [16].

Consider `ClCCCCl`, for which, in test [18], the Potency was > 92 µM (inactive). Moreover, the Potency result in test [1], in [3], in test [5], in test [8], in [9] and in test [10] was “inactive” in each case. Also, the Potency result in test [13] and in test [15] was “inactive” each time. The compound was called inactive in test [2], in test [20], in [4], in test [19], in [12] and in [14]. Moreover, the compound was called inactive in [17]. For the same compound, the max response in [11] was 1.73%; in test [16], 2.44% (inactive).
